Results from PMC4336329 (PLoS ONE, 2015).
The whole screen tested about 310,000 compounds, of which about 14,000 (4.5%) showed an effect of 50% or more. The effect is printed as a negative number. Shown is part of a subset that was picked to be rich in strong results.

molecular target: human ether-à-go-go-related gene (hERG) potassium channel (human, UniProt Q12809); experiment: primary screen, population patch clamp on CHO cells stably expressing hERG; higher = less effect of the substance
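Further: peak tail current of the secondary pulse compared with the same well before compound.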

human ether-à-go-go-related gene (hERG) potassium channel, sequence (Q12809 whole entry, looked up): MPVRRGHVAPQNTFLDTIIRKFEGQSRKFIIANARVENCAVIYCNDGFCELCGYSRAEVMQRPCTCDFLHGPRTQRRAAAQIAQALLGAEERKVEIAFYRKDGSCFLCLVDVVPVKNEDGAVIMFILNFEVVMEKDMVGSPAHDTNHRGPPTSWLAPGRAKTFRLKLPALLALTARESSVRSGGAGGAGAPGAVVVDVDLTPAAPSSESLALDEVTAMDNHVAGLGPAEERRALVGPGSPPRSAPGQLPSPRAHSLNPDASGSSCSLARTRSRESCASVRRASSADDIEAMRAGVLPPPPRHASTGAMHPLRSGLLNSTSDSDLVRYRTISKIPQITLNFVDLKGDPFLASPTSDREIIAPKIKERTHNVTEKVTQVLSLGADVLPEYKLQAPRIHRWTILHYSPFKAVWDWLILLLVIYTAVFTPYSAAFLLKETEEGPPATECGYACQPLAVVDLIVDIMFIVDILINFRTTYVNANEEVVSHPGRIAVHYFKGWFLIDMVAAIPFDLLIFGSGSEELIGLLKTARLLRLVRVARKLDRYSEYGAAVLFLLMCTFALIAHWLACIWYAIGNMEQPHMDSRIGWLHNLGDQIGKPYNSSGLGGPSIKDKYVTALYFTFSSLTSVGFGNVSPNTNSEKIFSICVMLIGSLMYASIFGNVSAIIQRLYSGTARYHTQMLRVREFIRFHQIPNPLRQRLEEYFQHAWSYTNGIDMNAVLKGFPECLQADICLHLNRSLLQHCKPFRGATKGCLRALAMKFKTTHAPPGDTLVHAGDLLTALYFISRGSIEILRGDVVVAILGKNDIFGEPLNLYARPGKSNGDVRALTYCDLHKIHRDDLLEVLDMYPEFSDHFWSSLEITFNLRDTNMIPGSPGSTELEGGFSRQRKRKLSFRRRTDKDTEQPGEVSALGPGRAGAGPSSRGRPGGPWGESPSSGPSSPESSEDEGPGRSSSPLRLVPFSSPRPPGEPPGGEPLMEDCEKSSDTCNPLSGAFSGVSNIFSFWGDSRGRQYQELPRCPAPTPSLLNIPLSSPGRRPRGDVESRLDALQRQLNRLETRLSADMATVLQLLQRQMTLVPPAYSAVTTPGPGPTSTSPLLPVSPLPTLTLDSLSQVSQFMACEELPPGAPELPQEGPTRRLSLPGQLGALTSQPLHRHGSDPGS

Point of comparison: COc1ccc(C(=O)/C=C/Nc2c(C)n(C)n(-c3ccccc3)c2=O)c(OC)c1, “hERG current change (%, negative = inhibition) at 10uM” value 0.857%. Against it:
- CCn1nc(CC(=O)O)c2ccccc2c1=O — higher, 22.9%
- COc1cc([N+](=O)[O-])ccc1NC(=O)NCc1ccco1 — higher, 10.9%
- Cn1nnnc1SCC(=O)c1c(N)n(C)c(=O)n(C)c1=O — higher, 18.3%
- O=C(O)c1nn(-c2cccc(C(F)(F)F)c2)ccc1=O — higher, 21.5%
- Cc1cc(=O)c(C(=O)O)nn1-c1ccccc1 — higher, 5.86%
- Cc1cc(=O)c(C(=O)O)nn1-c1cccc(C(F)(F)F)c1 — lower, -74.6%
- CCOc1ccccc1C1CC(=O)NC2=C1C(=O)CCC2 (centres unmarked) — higher, 13.6%
- O=C1CCC/C(=N/NC(=O)c2sc3ccccc3c2Cl)C1 — higher, 5.82%
- COc1cc(C(C)=O)ccc1OCC(O)CN1CCN(c2cc(C)cc(C)c2)CC1 (centres unmarked) — lower, -56.2%
- COc1cc(C(C)=O)ccc1OCC(O)CN1CCN(c2c(C)cccc2C)CC1 (centres unmarked) — lower, -60.3%
- COc1cc(C(C)=O)ccc1OCC(O)CN1CCN(S(=O)(=O)c2ccccc2)CC1 (centres unmarked) — lower, -11.5%
- COc1cc(C(C)=O)ccc1OCC(O)CN1CCN(c2ccc(C)cc2C)CC1 (centres unmarked) — lower, -58.3%
- COc1cc(C(C)=O)ccc1OCC(O)CN1CCN(c2ccc(F)cc2)CC1 (centres unmarked) — lower, -39%
- COc1cc(C(C)=O)ccc1OCC(O)CN1CCN(c2ccc(C)c(C)c2)CC1 (centres unmarked) — lower, -39.6%
- COc1cc(C(C)=O)ccc1OCC(O)Cn1nc(C)c(Br)c1C (centres unmarked) — lower, -7%
- COc1cc(C(C)=O)ccc1OCC(O)CN1CCN(c2ccccc2)CC1 (centres unmarked) — lower, -31.5%
- COc1cc(C(C)=O)ccc1OCC(O)CN1CCN(c2ccccn2)CC1 (centres unmarked) — lower, -9.62%
- COc1ccc(NC2CCCN(C(=O)CCc3scnc3C)C2)cc1 (centres unmarked) — higher, 12.2%
- CS(=O)(=O)c1ccc(N2CCN(C3CC(=O)NC3=O)CC2)cc1 (centres unmarked) — higher, 13.1%
- CC(=O)c1ccc(S(=O)(=O)NCCC(=O)OCC(=O)N2CCCC2=O)cc1 — lower, -7.6%
- CCOc1cccc2sc(N(CCN(C)C)C(=O)CCS(=O)(=O)c3ccccc3)nc12.Cl — lower, -23.5%
- COc1cccc2sc(N(CCN(C)C)C(=O)/C=C/c3cccs3)nc12.Cl — lower, -41.5%
- Cc1ccc2sc(N(CCCN(C)C)C(=O)CCS(=O)(=O)c3ccccc3)nc2c1C — lower, -6.04%
- Cc1cccc2sc(N(CCCN(C)C)C(=O)CCS(=O)(=O)c3ccccc3)nc12 — lower, -35%
- COc1cccc2sc(N(CCCN(C)C)C(=O)c3sc4ccccc4c3Cl)nc12.Cl — lower, -24.6%
- COc1ccc(OC)c2sc(N(CCCN(C)C)C(=O)CCS(=O)(=O)c3ccccc3)nc12.Cl — lower, -70.5%
- COc1cccc2sc(N(CCCN(C)C)C(=O)CCS(=O)(=O)c3ccccc3)nc12 — lower, -62.7%
- COc1cccc2sc(N(CCCN(C)C)C(=O)C(c3ccccc3)c3ccccc3)nc12.Cl — lower, -72.7%
- COc1ccc(Cl)c2sc(N(CCN(C)C)C(=O)CCS(=O)(=O)c3ccc(C)cc3)nc12.Cl — lower, -7.51%
- Fc1cccc(Cl)c1Cn1nnc2c(-n3ccnc3)ncnc21 — lower, 0.152%
- COCCN1Cc2cccc(C(=O)Nc3ccc(S(=O)(=O)N4CCCCC4)cc3)c2C1=O — lower, -4.49%
- O=S1(=O)c2cccc3cccc(c23)N1Cc1ccc(-c2nnco2)cc1 — higher, 7.2%
- COCc1cc(C)nc(OCC(=O)N/N=C/c2ccc(-c3cc([N+](=O)[O-])ccc3Cl)o2)c1C#N — higher, 18%
- COc1ccccc1C1N(c2cc(Cl)ccc2OC)C(=O)C2CCCN21 (centres unmarked) — higher, 1.23%
- Cn1c(=O)c2nc(NCc3ccccc3)cnc2n(C)c1=O — lower, -1.44%
- O=C(Nc1nnc(SCC(=O)N2CCOCC2)s1)C1CC(=O)N(c2ccc(F)cc2)C1 (centres unmarked) — higher, 15%
- O=[N+]([O-])c1ccc(Cl)cc1CNc1ccc(F)c(F)c1 — higher, 0.95%
- COc1ccc(NC(=O)c2cc([N+](=O)[O-])ccc2NC(=O)CNC2CCCCC2C)c(OC)c1 (centres unmarked) — lower, -76.3%
- COc1ccc(CNC2CCCCC2C)c(OC)c1 (centres unmarked) — lower, -56.9%
- COc1cc(NC(=O)c2cc([N+](=O)[O-])ccc2NC(=O)CNC2CCCCC2C)cc(OC)c1 (centres unmarked) — higher, 20.3%
- COc1ccc(NC(=O)c2cc([N+](=O)[O-])ccc2NC(=O)CNCc2ccccn2)c(OC)c1 — higher, 7.29%
- COc1ccc(CC(=O)NC2CCCCCC2)c(OC)c1 — lower, -3.09%
- COc1ccc(CNC2CCCc3ccccc32)c(OC)c1 (centres unmarked) — lower, -36.9%
- CCOc1ccc(CCNC(=O)COC(=O)c2ccc(C)s2)cc1OCC — higher, 14.6%
- COc1ccc(C2NC(=O)C(C#N)=C(S)N2c2ccc(C)cc2)cc1OC (centres unmarked) — higher, 18.2%
- Cc1c(C(N)=O)sc2nc(-c3ccccc3)cn12 — higher, 1.01%
- CCOC(=O)c1cc(NC(=O)CNCC(c2ccccc2)N(C)C)cc(C(=O)OCC)c1.O=C(O)C(=O)O (centres unmarked) — lower, -57.7%
- COc1ccc(Cl)cc1NC(=O)CNC(c1ccccc1)c1ccccc1 — higher, 12.6%
- COc1ccc(Cl)cc1NC(=O)CNCC(c1ccccc1)N(C)C.O=C(O)C(=O)O (centres unmarked) — lower, -73.9%
- Cc1ccc(Cl)cc1NC(=O)CNCC(c1ccccc1)N(C)C.O=C(O)C(=O)O (centres unmarked) — lower, -30.3%
- CC(=O)c1ccc(NC(=O)CNCC(c2ccccc2)N(C)C)cc1.O=C(O)C(=O)O (centres unmarked) — higher, 2.26%
- Cc1ccc(NC(=O)CNCC(c2ccccc2)N(C)C)cc1F.O=C(O)C(=O)O (centres unmarked) — lower, -38.1%
